Laboratory results as given in PubChem BioAssay.
The source made the active and inactive calls. Unless noted, how the calls were made is not given here.

How the values were obtained:
[1] = target: Alpha-bungarotoxin (Bungarus multicinctus) (UniProt P60615); experiment: compounds binding labelled alpha-BTX control protein – biochemical, small-molecule microarray, Alexa647 label, 635/667 nm fluorescence, artefact control for SMM control protein annotation, profiling panel (AID 1117); settings: alpha-BTX-A647 binding fluorescence, higher = more signal
[2] = target: E3 ubiquitin-protein ligase XIAP (Homo sapiens) (UniProt P98170); experiment: small molecules binding XIAP protein – biophysical, small-molecule microarray, fluorescence 635 nm, primary screen (AID 1181); settings: higher = more signal;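 further: score merges 667 nm emission and signal to noise over triplicate slides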
[3] = system: XIP peptide (Xip251-270) binding; experiment: XIP fragment 251-270 binding compounds – biochemical, small-molecule microarray, fluorescence 635/667 nm, 0.1 µg/mL protein, primary screen (AID 1182); settings: fluorescent protein binding, 635 nm, higher = more signal, called active from +8 up or from −8 down
[4] = system: XIP peptide (Xip251-270); experiment: compounds binding XIP fragment 251-270 – biochemical, small-molecule microarray, fluorescence 635/667 nm, 0.5 µg/mL protein, primary screen (AID 1183); settings: fluorescence 635 nm, higher = more signal
[5] = blood-stage malaria parasite viability loss – strain 3D7, DAPI fluorescence, 100 nL, primary screen (AID 1184);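 further: parasites grown inside human red blood cells in medium with human serum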; settings: P. falciparum 3D7 growth, 3 d, higher = more signal
[6] = target: Homeobox protein Hox-A13 (Mus musculus) (UniProt Q62424); experiment: disruptors of Hoxa13 oligonucleotide interaction – biochemical, fluorescence polarization, labeled oligonucleotide, primary screen (AID 1185); settings: Hoxa13:DNA binding, 15 min, higher = more signal, called active from +8 up or from −8 down
[7] = blockers of DNA damage checkpoint Chk1 activation – imaging, HeLa, hydroxyurea, phospho-Chk1 antibody, percent positive cells, primary screen (AID 1186); settings: hydroxyurea-induced phospho-Chk1 immunofluorescence imaging, higher = more signal
[8] = blockers of DNA damage checkpoint Chk1 activation – imaging, HeLa, hydroxyurea, phospho-Chk1 nuclear intensity, primary screen (AID 1187); settings: hydroxyurea-induced phospho-Chk1 immunofluorescence imaging, higher = more signal

Chain of Homeobox protein Hox-A13 (Mus musculus) (Q62424 whole entry, looked up): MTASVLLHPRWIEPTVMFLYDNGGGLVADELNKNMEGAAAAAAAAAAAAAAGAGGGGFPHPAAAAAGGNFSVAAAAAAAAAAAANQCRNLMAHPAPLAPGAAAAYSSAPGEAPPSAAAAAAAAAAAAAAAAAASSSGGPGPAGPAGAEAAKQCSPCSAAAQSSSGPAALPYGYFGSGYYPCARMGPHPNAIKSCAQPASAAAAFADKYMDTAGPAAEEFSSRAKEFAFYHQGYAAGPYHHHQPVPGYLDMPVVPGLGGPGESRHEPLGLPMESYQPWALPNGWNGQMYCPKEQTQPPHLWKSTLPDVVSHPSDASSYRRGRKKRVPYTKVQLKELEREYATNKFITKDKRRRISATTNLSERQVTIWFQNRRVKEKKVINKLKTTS
Chain of Alpha-bungarotoxin (Bungarus multicinctus) (P60615 whole entry, looked up): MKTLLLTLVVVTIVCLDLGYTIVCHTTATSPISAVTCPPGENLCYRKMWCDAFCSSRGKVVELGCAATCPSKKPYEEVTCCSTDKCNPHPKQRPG
Chain of E3 ubiquitin-protein ligase XIAP (Homo sapiens) (P98170 whole entry, looked up, the tested form may be a part): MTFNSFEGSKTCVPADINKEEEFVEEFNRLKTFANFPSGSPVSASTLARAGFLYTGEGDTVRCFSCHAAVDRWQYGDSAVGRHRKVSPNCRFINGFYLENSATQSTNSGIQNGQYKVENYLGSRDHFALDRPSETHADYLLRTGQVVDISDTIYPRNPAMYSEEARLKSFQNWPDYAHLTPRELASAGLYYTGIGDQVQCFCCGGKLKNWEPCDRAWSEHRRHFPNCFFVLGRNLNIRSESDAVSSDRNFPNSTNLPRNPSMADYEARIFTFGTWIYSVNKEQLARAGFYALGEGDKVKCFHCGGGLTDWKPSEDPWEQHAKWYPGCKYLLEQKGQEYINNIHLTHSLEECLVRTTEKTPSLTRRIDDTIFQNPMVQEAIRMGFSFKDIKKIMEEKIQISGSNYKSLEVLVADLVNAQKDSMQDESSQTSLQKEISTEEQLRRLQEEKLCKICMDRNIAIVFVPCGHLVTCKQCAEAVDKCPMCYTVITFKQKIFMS

| Compound | composite z-score [1] | composite z-score [2] | composite z-score [3] | composite z-score [4] | z-score [5] | z-score [6] | z-score [7] | z-score [8] |
| --- | --- | --- | --- | --- | --- | --- | --- | --- |
| C=C(/C(=C/C[C@H](OC(=O)c1ccncc1)c1cccc(OCCO)c1)c1cc(C(=O)OC)ccc1OC)C(C)C | 0.288 | -0.153 | 0.236 (inactive) | 0.256 | -2.77 | -2.91 (inactive) | -1.09 (inactive) | -1.36 (inactive) |
| C=C(COC)C(=O)CC[C@H](OC(=O)c1ccccc1-c1ccccc1C(=O)O)c1ccccc1OCCO | 0.737 | -0.111 | 1.43 (inactive) | 0.356 | -1.11 | -3.93 (inactive) | 0.269 (inactive) | -0.228 (inactive) |
| C=C(C1=CCN(S(=O)(=O)c2ccc(C)cc2)C1)[C@@H](OC(C)=O)[C@@H]1CCCN1S(=O)(=O)c1ccccc1[N+](=O)[O-] | -1.48 | -0.301 | 0.698 (inactive) | -0.737 | -2.68 | -3.62 (inactive) | -0.353 (inactive) | 0.0039 (inactive) |
| C=CCNC(=O)[C@@H]1[C@H]2C(=O)O[C@H](c3ccccc3)[C@H](c3ccccc3)N2[C@H](c2ccc(O)cc2)[C@@]12C(=O)Nc1ccccc12 | 1.33 | 0.276 | 0.768 (inactive) | 0.888 | -1.73 | -3.58 (inactive) | 0.21 (inactive) | 0.399 (inactive) |
| C=C(COC)/C(=C/C[C@H](OC(C)=O)c1cccc(OCCO)c1)c1cc(C(=O)OC)ccc1OC | -0.284 | 0.0077 | 0.876 (inactive) | 0.876 | -2.67 | -2.39 (inactive) | -0.283 (inactive) | -0.727 (inactive) |
| CN(C)CCCC[C@@H]1NC(=O)[C@@H]2C[C@H](C(=O)NCCCCCNC(=O)CS)[C@H](c3cccc(OCCO)c3)N2C1=O | 0.4 | -0.135 | 0.62 (inactive) | -0.351 | -1.46 | -1.12 (inactive) | 0.27 (inactive) | 0.302 (inactive) |
| O=C1c2ccccc2[C@](Cc2ccccc2I)(C(=O)O)[C@H](c2ccc(CO)cc2)N1Cc1ccccc1Cl | 2.29 | -0.148 | 0.8 (inactive) | 0.507 | 0.303 | -4.18 (inactive) | -0.679 (inactive) | -0.559 (inactive) |
| C=C(C(=O)CC[C@@H](OC(C)=O)c1ccccc1OCCO)C(C)C | -0.175 | -0.0163 | 0.888 (inactive) | 0.565 | -1.59 | -1.92 (inactive) | -0.345 (inactive) | -0.171 (inactive) |
| NC(=O)N1C(=O)C2C(C1=O)C1C=C(c3ccc(CO)cc3)C2C(C2CC2)N1Cc1cc2c(cc1Br)OCO2 (stereo not drawn) | 0.55 | -0.143 | 1.06 (inactive) | -0.673 | -2.14 | -3.21 (inactive) | -0.136 (inactive) | -0.279 (inactive) |
| C/C=C/[C@@H](CCn1cc(CCO[Si](C(C)C)(C(C)C)C(C)C)nn1)[Si](C)(C)c1ccc(OC)cc1 | -1.25 | -0.169 | -0.411 (inactive) | -1.48 | -0.84 | -5.56 (inactive) | -0.233 (inactive) | 0.122 (inactive) |
| CC(C)C[C@@H]1NC(=O)[C@@]23C(=O)N[C@@H](Cc4ccccc4)C2[C@H](C)[C@@]2(C)O[C@H]2C3/C=C/CC/C=C/CNC(=O)[C@@H](C)NC1=O (stereo partly drawn) | -0.195 | -0.227 | -0.804 (inactive) | -0.0387 | -2.13 | -4.78 (inactive) | -0.0396 (inactive) | 0.292 (inactive) |
| COC(=O)C1=CC(c2ccc(CO)cc2)=CC(C2CC2)N(C)C=C1C(=O)OC (stereo not drawn) | 3.09 | -0.0388 | 1.8 (inactive) | -0.407 | -0.591 | -8.22 (active) | -0.516 (inactive) | -0.732 (inactive) |
| CCOC(=O)C[C@H]1[C@H](OC(=O)c2ccc(-c3ccccc3)cc2)[C@@H](NC(=O)C2CCCCC2)c2cc(OCCCO)ccc2N1C(=O)c1ccc2ccccc2n1 | 0.608 | 0.158 | 0.29 (inactive) | 0.0417 | -0.915 | -0.844 (inactive) | -0.807 (inactive) | -0.479 (inactive) |
| CCCCC(=C=CC[C@H](O)c1cccc(OCCO)c1)CCO | 0.629 | 0.0458 | 0.511 (inactive) | -0.97 | -1.01 | -2.75 (inactive) | -0.0801 (inactive) | -0.401 (inactive) |
| COc1ccc(C(=O)Nc2cccc(CN3C(=O)[C@@]4(O[C@@H](CCO)[C@H]([Si](C)(C)c5ccc(OC)cc5)[C@H]4C)c4ccccc43)c2)cc1 | 0.689 | 0.0049 | 0.11 (inactive) | 0.115 | -2.7 | -2.09 (inactive) | -1.08 (inactive) | -0.215 (inactive) |
| CCOC(=O)C[C@H]1[C@H](OC(=O)c2ccc(-c3ccccc3)cc2)[C@@H](NC(=O)c2ccccc2)c2cc(OCCCO)ccc2N1C(=O)c1ccccc1 | 1.09 | -0.0351 | 0.358 (inactive) | -0.206 | -1.21 | -0.959 (inactive) | -1.04 (inactive) | -0.361 (inactive) |
